Assay: qHTS drug screen for cell cycle checkpoint inhibitors in PARPi-resistant BRCA-mutant ovarian cancer cell lines. (AID 1963452)
Details: PEO1/OlaR viability, CellTiter-Glo luminescence, 96 h; measured here: PEO4 Z-AUC; stronger effect = lower value
Outline: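 PEO1, PEO4 and PEO1/OlaR ovarian cancer cells, 600 per well, exposed 96 h at 37C to a dilution series. Viability read by CellTiter-Glo luminescence, normalized to DMSO and empty wells; activity summarized as Z-AUC.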

SMILES	Z-AUC
CC(C)(O)c1cc2nc(-c3cnc(N)nc3)nc(N3CCOCC3)c2s1	-1.8
CN[C@H]1CCc2cc(OC)c(OC)c(OC)c2-c2ccc(OC)c(=O)cc21	-1.47
CN1CC[C@@H](c2c(O)cc(O)c3c(=O)cc(-c4ccccc4Cl)oc23)[C@@H](O)C1	-1.16
COc1cccc(Nc2c(C(N)=O)cnc3c(C)cc(S(=O)(=O)c4cccc(C(=O)N(C)C)c4)cc23)c1	0.84
CC(C)[C@H](C(=O)Nc1ccc(C(=O)NO)cc1)c1ccccc1	-1.69
Cc1ccc(CN2CCNCC2)cc1NC(=O)CNc1ccc(F)c(F)c1	-0.154
COC(=O)Nc1nc2ccc(C(=O)c3ccc(F)cc3)cc2[nH]1	-1.13
O=C(CCCCCCC(=O)Nc1ccc([C@H]2O[C@@H](CSc3nc(-c4ccccc4)c(-c4ccccc4)o3)C[C@@H](c3ccc(CO)cc3)O2)cc1)NO	0.641
COc1cc2ncn(-c3cc(OCc4ccccc4C(F)(F)F)c(C(N)=O)s3)c2cc1OC	-1.55
COc1cc2c(Oc3ccc4[nH]c(C)cc4c3F)ncnc2cc1OCCCN1CCCC1	0.0837
COc1cc(-c2nn(C3CCC(N4CCN(C(C)=O)CC4)CC3)c3ncnc(N)c23)ccc1NC(=O)c1cc2ccccc2n1C (centres undefined)	-0.0545
CCCCCN(CCC12CC3CC(CC(C3)C1)C2)C(=O)NCCCc1ccncc1	-0.141
COc1c(OCCCN2CCOCC2)ccc2c3n(c(=NC(=O)c4cnc(N)nc4)nc12)CCN3	-0.708
Cc1c(Cn2c(C)nc3c(C(=O)O)cc(N4CCOCC4)cc32)cccc1C(F)(F)F	0.3

Source: PubChem BioAssay (NCATS)
